Assay outcomes (PubChem)
The list is not random: actives were taken first. Their share in the collection is about 5.4%.
rCAG binder – binds r(CAG) RNA repeats; 370,000 tested, 1.3% active; inhibition, % at 3 µM; r(CAG) RNA repeat, TO-PRO-1 dye displacement fluorescence;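 active = inhibition above the plate cutoff, the mean of all test compounds on that plate plus 3 SD, cut at about 35% in these data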;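 note: 0% = DMSO alone and 100% = 100 µM mitoxantrone as full dye displacement; higher means more dye released from RNA so lower well fluorescence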
aDG glyco act – alpha-DG glycosylation activation | 360,000 tested, 0.22% active | Pro5-aDG cells, alpha-DG glycosylation AlphaScreen (IIH6); 0% Pro5, 100% B10-LARGE cell signal | activation, % at 10 µM;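 active = activation of at least 8% versus controls, or a plate z-score of at least 8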;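 note: Pro5 are CHO cells carrying HIG-tagged alpha-DG that lacks glycosylation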
PHOSPHO1 inh – inhibitors of human PHOSPHO1 phosphatase; recombinant PHOSPHO1, absorbance phosphatase assay; inhibition, % at 13.3 µM; 290,000 tested, 1.1% active; AID 1565; in the data active = inhibition above about 60%
ALR H2O2 inh – blocks human ALR sulfhydryl oxidase activity. purified ALR, DTT oxidation, H2O2 HRP-luminol luminescence. inhibition, % (concentration not given with the values). 290,000 tested, 3.8% active;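 active = mean replicate inhibition above about 79%, with every replicate also reaching it, limit read from the data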
Target sequence (P55789 whole entry, looked up): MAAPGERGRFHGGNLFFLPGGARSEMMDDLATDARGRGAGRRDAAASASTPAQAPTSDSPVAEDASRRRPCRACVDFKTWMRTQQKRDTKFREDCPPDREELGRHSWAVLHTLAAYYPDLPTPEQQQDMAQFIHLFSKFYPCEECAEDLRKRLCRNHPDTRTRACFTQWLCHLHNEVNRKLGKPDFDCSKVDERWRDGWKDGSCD
A3G deaminase – APOBEC3G (human) deaminase inhibition | recombinant A3G, ssDNA deamination FAM/TAMRA fluorescence | Q9HC16 | inhibition, % at 20 µM | 330,000 tested, 0.28% active;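 active = inhibition of at least 40% at 20 µM, with no more than 30% in the related APOBEC3A deaminase screen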;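 note: plate controls were DMSO wells with A3G for no effect and wells lacking A3G enzyme for full effect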
Target sequence (Q9HC16 whole entry, looked up): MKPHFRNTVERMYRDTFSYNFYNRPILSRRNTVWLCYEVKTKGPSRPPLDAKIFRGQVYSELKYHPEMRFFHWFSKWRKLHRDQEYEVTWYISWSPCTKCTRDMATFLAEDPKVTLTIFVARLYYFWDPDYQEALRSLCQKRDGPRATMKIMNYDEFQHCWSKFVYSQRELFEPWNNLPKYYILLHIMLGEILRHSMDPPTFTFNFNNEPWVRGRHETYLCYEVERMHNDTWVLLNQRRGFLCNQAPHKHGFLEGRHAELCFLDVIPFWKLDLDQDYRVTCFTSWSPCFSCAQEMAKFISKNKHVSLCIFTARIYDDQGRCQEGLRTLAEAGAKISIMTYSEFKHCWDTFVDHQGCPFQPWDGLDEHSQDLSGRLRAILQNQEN
A3A deaminase – blocks human APOBEC3A ssDNA deamination. P31941. recombinant A3A, FAM/TAMRA ssDNA deamination fluorescence. inhibition, % at 20 µM. 330,000 tested, 0.41% active. AID 493011;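 active = at least 40% inhibition at 20 µM here, with at most 30% in a related deaminase screen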;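 note: plate controls were A3A with DMSO for no effect and wells lacking A3A enzyme for full effect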
Active calls of the source: *; u = inconclusive; x = no result shown.

SMILES	rCAG binder	aDG glyco act	PHOSPHO1 inh	ALR H2O2 inh	A3G deaminase	A3A deaminase
O=C(NCCCN1CCOCC1)c1ccc(Br)s1	-3	0	16	4	-4	-2
CCOP(=O)(OCC)C(Nc1ccc(OC)cc1)c1ccco1 (centres undefined)	-5	0	-3	95*	-9	-5
Cc1ccc(-n2c(SCC(=O)Nc3ccccc3-c3ccccc3)nnc2-c2cccs2)cc1	5	x	x	x	x	x
Cc1cccc(/C=N/n2c(-c3ccccn3)n[nH]c2=S)c1	x	x	-4	95*	57*	-1
N#C/C(=C\c1ccc(N2CCOCC2)o1)C(=O)NCCc1ccccc1	-22	0	20	89*	5	-6
O=C(Nc1ccc(S(=O)(=O)Nc2nccs2)cc1)C1CC(=O)N(c2ccccc2)C1 (centres undefined)	x	0	5	2	-4	-1
CN(C)S(=O)(=O)c1cccc(C(=O)N/N=C\c2ccc(-c3ccccn3)cc2)c1	2	x	x	x	x	x
CCN(CC)c1ccc(CNC23CN4CN(CN(C4)C2)C3)cc1	1	0	0	98*	-8	-4
CC(C)C(CCN1C(=O)c2ccccc2C1=O)c1ccco1 (centres undefined)	1	0	-9	90*	-4	0
CCOC(=O)c1ccc(N2C(=O)CC(Sc3nnc(C)s3)C2=O)cc1 (centres undefined)	10	0	100*	91*	22	-5
CCN1CCN(C(=O)C2CCN(S(=O)(=O)c3cccc4cccnc34)CC2)CC1	3	0	11	98*	3	2
COC(=O)[C@]12C[C@H](CC(=O)NCc3ccccc3)C(=O)N(CCc3ccc(OC)c(OC)c3)C1=C[C@H](C1CCCC1)O[C@@H]2C	6	x	x	x	x	x
Cc1cccc(NC(=O)CSc2nc(NS(=O)(=O)c3ccccc3)cc(=O)[nH]2)c1	12	0	32	99*	-5	2
Cc1ccc(/C=c2\sc3nc(-c4ccco4)nn3c2=O)o1	x	0	19	u	80	97
CN(C)c1ccc(C(CC(=O)c2ccccc2)C2CCCCC2=O)cc1 (centres undefined)	0	0	-2	98*	-5	-1
Nc1cccc(-c2cn3cc(C(F)(F)F)cc(Cl)c3n2)c1	1	0	7	99*	-1	0
CCOc1cccc(C2C(C(=O)c3ccc(C)o3)=C(O)C(=O)N2c2nnc(C)s2)c1 (centres undefined)	3	0	x	x	x	x
COc1ccccc1-n1c(CCC(=O)O)ccc1-c1ccccc1	3	0	x	90*	-8	-7
CC(C)c1ccc(NC2CCCN(C(=O)CCN3CCOCC3)C2)cc1 (centres undefined)	-3	0	29	55	-4	-3
Cc1cc(NCc2ccccn2)nc2ccccc12	-2	0	-3	84*	-5	-1
COc1ccc(-c2csc(NC(C)=O)n2)cc1OC	2	0	16	11	-1	0
O=C(CSc1nncc(=O)[nH]1)Nc1cccc([N+](=O)[O-])c1	6	0	36	100*	5	11
Cc1ccc(OCC(=O)Nc2cccc(O)c2)cc1C	2	0	16	98*	-3	-2
c1ccc(CSc2nnc(-c3c[nH]c4ccccc34)o2)cc1	9	0	-29	x	-9	-6
NNC(=O)c1ccccc1CO	x	x	x	79*	4	3
SMILES	rCAG binder	aDG glyco act	PHOSPHO1 inh	ALR H2O2 inh	A3G deaminase	A3A deaminase
CCCc1cc(=O)[nH]c(SCc2csc(-c3ccccc3)n2)n1	-1	0	19	99*	2	-1
Cn1ccnc1SCC(=O)Nc1cc(S(=O)(=O)N2CCOCC2)ccc1Cl	4	0	7	98*	-3	0
CC(C)(C)c1ccc(Oc2ccc(NC(=O)CCCC(=O)O)cn2)cc1	11	0	45	91*	-7	-3
CC(=O)Nc1ccc(N2C(=O)CC(Sc3nc4ccccc4s3)C2=O)cc1 (centres undefined)	-4	0	-72	u	-1	-3
COC(=O)[C@]12C[C@H](CC(=O)N3CCN(C(=O)C4CC4)CC3)C(=O)N(Cc3ccco3)C1=C[C@H](C(C)C)O[C@@H]2C1CC1	2	x	x	x	x	x
Cc1csc(=O)n1CCC(=O)OCC(=O)N(C)c1c(N)n(Cc2ccccc2)c(=O)[nH]c1=O	1	0	x	x	x	x
COc1cc(CN2C[C@@H](CO)O[C@@H](n3cnc4c(NCc5ccco5)ncnc43)C2)cc(OC)c1OC	2	0	x	x	x	x
CCn1nc(C)c(CN2CCC(C(=O)Nc3cccc(-c4cccc(F)c4)c3)CC2)c1C	-10	8.0*	28	-6	-5	-4
Cc1cc(/C=C2/C(=O)N(C)C(=S)N2C)c(C)n1C1CC1	8	0	2	17	-6	0
CCOC1=C2[C@H](c3ccc(CC)cc3)N(S(=O)(=O)c3ccc(C)cc3)C[C@H]2n2c(=O)n(-c3ccccc3)c(=O)n2C1	2	0	x	x	x	x
O=C(CC1CCCC1)N[C@H](C(=O)N1CCC[C@H]1C(=O)NC1CCCC1)C1CCCCC1	0	x	x	x	x	x
COc1ccc(N2CCN(C(=O)[C@H](Cc3c[nH]c4ccccc34)NC(C)=O)CC2)cc1	-4	0	25	98*	-3	1
CCc1ccc(C(=O)CSc2ncn[nH]2)cc1	0	0	88*	54	-2	0
CC(=O)Oc1ccc(Nc2ccccc2)cc1	0	0	32	99*	-8	-1
O=C(CN1C(=O)CCSc2ccccc21)Nc1cccc(Cl)c1F	7	x	x	x	x	x
C=CCN1C(=O)[C@@H](CC(=O)NCCCOC)[C@]2(C(=O)OC)CCCCC=C12	0	x	x	x	x	x
CN1CCCCC(NC(=O)c2ccc(C#N)cc2)C1=O (centres undefined)	1	x	x	x	x	x
COC(=O)[C@H](Cc1ccccc1)NC(=O)[C@H]1C[C@@]2(N3CCCC3)c3ccccc3N(C(=O)OC(C)(C)C)[C@H]2N1C(=O)OC(C)(C)C	2	x	x	x	x	x
COC(=O)CSc1nc2nc(-c3cccs3)cc(C(F)(F)F)c2c(=O)[nH]1	1	0	27	x	-7	-3
COc1ccc(/C=C/c2cccc[n+]2C)c(O)c1	-7	0	8	x	36	37
CCOC(=O)C(=O)N/N=C(/c1ccccc1)c1ccc(OC)cc1	-5	0	16	-7	-1	8
CN(c1cccnc1)c1ccc(NC(=O)Cc2c[nH]c3ccccc23)cc1Br	12	x	x	x	x	x
O=C(N[C@H](C(=O)N1CCC[C@H]1C(=O)NCc1ccccc1)c1ccccc1)c1ccc(Cl)c(Cl)c1	4	x	x	x	x	x
CCC(CO)Nc1cccc2c1S(=O)(=O)N(Cc1cn(Cc3cccc(C(F)(F)F)c3)nn1)Cc1ccccc1O2 (centres undefined)	8	x	x	x	x	x
CCc1nnc(NC(=O)CSc2nnc(Cc3cc(=O)[nH]c(=O)[nH]3)n2-c2cccc(OC)c2)s1	1	0	13	96*	1	1
Cc1ccc(S(=O)(=O)C(C#N)c2nc3ccccc3nc2N2CC(C)OC(C)C2)cc1C (centres undefined)	39*	0	78*	-27	-1	1
Cc1ccc2nc(NCc3ccccc3)[nH]c2c1	3	0	0	99*	x	x
Cc1cc(C)c2c(=O)n(CC(=O)NCCCN3CCN(c4ccccc4F)CC3)sc2n1	x	x	26	x	53*	-4
